In the supplement of paper PMC7156485:

These molecules were tested on TDF (assay: H1.0 immunofluorescence intensity relative to DMSO (% of DMSO); higher = stronger H1.0 induction, active = 120 or more). Settings: concentration: 10 µM; 24 h.
How it was run: (§1)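 H1.0 nuclear intensity or cell number is expressed as percent of the plate control, with the median of replicates taken. HCC1569 and TDF cells were treated with compounds at 10 µM for 24 h at 37 °C, in triplicate, then fixed and immunostained for H1.0 with DAPI as a nuclear stain. HCC1569 values were smoothed to correct for positional effects.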
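Note: TDF is a line of transformed human dermal fibroblasts of mesenchymal origin.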

SMILES | H1.0 immunofluorescence intensity
CC(C)(C)NCC(O)c1ccc(O)c(CO)c1.CC(C)(C)NCC(O)c1ccc(O)c(CO)c1.O=S(=O)(O)O (configuration not stated) [Albuterol hemisulfate] | 92.5 (inactive)
Cn1c(=O)c2[nH]c(C3CCCC3)nc2n(C)c1=O [8-Cyclopentyl-1,3-dimethylxanthine] | 98.6 (inactive)
CNC1(C)C2CCC(C2)C1(C)C.Cl (configuration not stated) [Mecamylamine hydrochloride] | 94.1 (inactive)
CCN1CCc2nc(N)oc2CC1.Cl.Cl [B-HT 933 dihydrochloride] | 97 (inactive)
CCCCCC(O)C=CC1C(O)CC(O)C1CC(=O)CCC(=O)O (configuration not stated) [2,3-Dinor-6-keto-prostaglandin F1a] | 88.8 (inactive)
Nc1nccc(-c2c(-c3ccc(F)cc3)ncn2C2CCNCC2)n1 | 88.6 (inactive)
COc1cc(Cc2cnc(N)nc2N)cc(OC)c1OC [Trimethoprim] | 106 (inactive)
CCOC(=O)CN1C(=O)c2ccc3c4c(ccc(c24)C1=O)C(=O)N(CC(=O)OCC)C3=O | 89.7 (inactive)

The molecules below were run on HCC1569 (assay: H1.0 immunofluorescence intensity relative to DMSO (% of DMSO); higher = stronger H1.0 induction, active = 140 or more). Settings: concentration: 10 µM; 24 h.
How it was run: as §1

SMILES | H1.0 immunofluorescence intensity
CCCCCC=CCC=CCC(O)C=CC=CCCCC(=O)O (configuration not stated) | 101 (inactive)
CN(C)C1C(=O)C(C(N)=O)=C(O)C2(O)C(=O)C3=C(O)c4c(O)ccc(Cl)c4C(O)C3CC12.Cl (configuration not stated) [Demeclocycline hydrochloride] | 104 (inactive)
CCCCc1oc2ccccc2c1C(=O)c1cc(I)c(OCCN(CC)CC)c(I)c1.Cl [Amiodarone.HCl] | 110 (inactive)
Cl.Cl.N=C(N)c1ccc(N)cc1 [4-Aminobenzamidine dihydrochloride] | 94.1 (inactive)
CCN(CC)C(=O)C(C#N)=Cc1cc(O)c(O)c([N+](=O)[O-])c1 [Entacapone] | 105 (inactive)
CC1OC(OC2C(O)CC(OC3C(O)CC(OC4CCC5(C)C(CCC6C5CCC5(C)C(C7=CC(=O)OC7)CCC65O)C4)OC3C)OC2C)CC(O)C1O (configuration not stated) [Digitoxin] | 121 (inactive)
C1CCN2CC3CC(CN4CCCCC34)C2C1.O.O.O.O.O.O=S(=O)(O)O (configuration not stated) | 98.4 (inactive)
CCCCCCCCCCCC(CC1OC(=O)C1CCCCCC)OC(=O)C(CC(C)C)NC=O (configuration not stated) [Tetrahydrolipistatin] | 90.5 (inactive)
CCCCCC(=O)CCC1C(O)CC(O)C1CC=CCCCC(=O)O (configuration not stated) [13,14-Dihydro-15-keto-prostaglandin F2a] | 98.2 (inactive)
Cc1nc2sccn2c(=O)c1CCN1CCC(=C(c2ccccc2)c2ccc(F)cc2)CC1 [Diacylglycerol kinase inhibitor I] | 118 (inactive)
Cc1oncc1C(=O)Nc1ccc(C(F)(F)F)cc1 [Leflunomide] | 101 (inactive)
COC(=O)Nc1nc2ccc(C(=O)c3ccccc3)cc2[nH]1 [Mebendazol] | 127 (inactive)
Cn1c(=O)c2c(nc(C=Cc3cccc(Cl)c3)n2C)n(C)c1=O [8-(3-Chlorostyryl)caffeine] | 99.1 (inactive)
Cc1cc(C(C)(C)C)c(O)c(C(C)(C)C)c1 | 99 (inactive)
CC(C)=CCC(OC(=O)C=C(C)C)C1=CC(=O)c2c(O)ccc(O)c2C1=O (stereo not drawn) [Shikonin beta,beta-dimethylacrylate] | 114 (inactive)
COc1ccc(-c2cc(=S)ss2)cc1 [Anethole trithione] | 103 (inactive)
Cc1cc(Nc2nc(-c3ccccc3)nc3ccccc23)n[nH]1 [GSK-3 Inhibitor XIII] | 182 (active)
CCC=CCC=CCC=CCCCCCCCC(=O)O [Linolenic acid] | 97.6 (inactive)
Cc1ccc(F)cc1C(=O)Nc1ccc(C(=O)N2Cc3cccn3Cc3ccccc32)c(Cl)c1 | 131 (inactive)
COc1ccc2cc(C(C)C(=O)[O-])ccc2c1.[Na+] (single isomer, unassigned; (-)) [(-)-Naproxen sodium] | 102 (inactive)

SMILES | H1.0 immunofluorescence intensity
O=C(NC(CO)C(O)c1ccc([N+](=O)[O-])cc1)C(Cl)Cl (configuration not stated) [Chloramphenicol] | 112 (inactive)
COc1cc(C=CC(=O)CC(=O)C=Cc2ccc(O)c(OC)c2)ccc1O [Curcumin] | 139 (inactive)
COC(=O)/C=C/c1cccc(N(Cc2ccc(-c3ccc(N(C)C)cc3)cc2)C(=O)C2CCCCC2)c1 | 106 (inactive)
Oc1cc2c(cc1O)CN(C(=S)NCCc1ccc(Cl)cc1)CCC2 [Capsazepine] | 86.2 (inactive)
O=C(NC(NC(=S)Nc1ccc(F)c([N+](=O)[O-])c1)C(Cl)(Cl)Cl)C(c1ccccc1)c1ccccc1 (configuration not stated) [ATM/ATR Kinase Inhibitor] | 179 (active)
COCCc1ccc(OCC(O)CNC(C)C)cc1 (configuration not stated) [Metoprolol] | 104 (inactive)
O=C1CCc2cc(OCCCCc3nnnn3C3CCCCC3)ccc2N1 [Cilostazol] | 97 (inactive)
CCCCCC(O)C=CC1C2CC(CO2)C1CC=CCCCC(=O)O (configuration not stated) | 99.9 (inactive)
COc1cccc2c1C(=O)c1c(O)c3c(c(O)c1C2=O)CC(O)(C(=O)CO)CC3OC1CC(N)C(O)C(C)O1.Cl (configuration not stated) [Doxorubicin.HCl] | 1430 (active)
Cc1cc2ncc(-c3ccccc3)nc2cc1C | 112 (inactive)
CCCCCCCCC=CCCCCCCCCCCCCC(=O)O [14(E)-Tricosenoic acid] | 104 (inactive)
CC(C)(C)NCC(O)c1ccc(O)c(CO)c1.CC(C)(C)NCC(O)c1ccc(O)c(CO)c1.O=S(=O)(O)O (configuration not stated) [Albuterol hemisulfate] | 107 (inactive)
Cn1c(=O)c2[nH]c(C3CCCC3)nc2n(C)c1=O [8-Cyclopentyl-1,3-dimethylxanthine] | 102 (inactive)
CNC1(C)C2CCC(C2)C1(C)C.Cl (configuration not stated) [Mecamylamine hydrochloride] | 93.5 (inactive)
CCN1CCc2nc(N)oc2CC1.Cl.Cl [B-HT 933 dihydrochloride] | 87.2 (inactive)
CCCCCC(O)C=CC1C(O)CC(O)C1CC(=O)CCC(=O)O (configuration not stated) [2,3-Dinor-6-keto-prostaglandin F1a] | 101 (inactive)
Nc1nccc(-c2c(-c3ccc(F)cc3)ncn2C2CCNCC2)n1 | 143 (active)
COc1cc(Cc2cnc(N)nc2N)cc(OC)c1OC [Trimethoprim] | 107 (inactive)
CCOC(=O)CN1C(=O)c2ccc3c4c(ccc(c24)C1=O)C(=O)N(CC(=O)OCC)C3=O | 100 (inactive)
